According to PubChem BioAssay AID2732 (Emory University Molecular Libraries Screening Center, 2010):
Among all 220,000 compounds or so, about 8,200 (3.7%) were called active.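 Rule for the calls: active = compounds that reduced the stress-induced luciferase reporter signal by more than about 70% of percent inhibition (limit read from the data); inactive = the rest.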 Many of the other results were omitted from the sample, so actives are more common in it than they were.

Assay: blockers of ER-stress CHOP reporter expression – cell-based, unfolded protein response, luciferase reporter, primary screen (AID 2732);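 note: 0% = tunicamycin plus vehicle and 100% = wells without tunicamycin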
Conditions: CHO-K1 CHOP-promoter luciferase, tunicamycin-induced, 15-18 h; at 10 µM; hits give high values

inhibition, active:
O=C1N/C(=C/c2cccn2-c2ccccc2)C(=O)N1c1cccc(Cl)c1 86.8%
Cc1nc2ccccc2nc1N/N=C/c1ccc(O)cc1O 74.5%
N/C(=N\OC(=O)Nc1ccc(Cl)c(Cl)c1)c1ncc(C(F)(F)F)cc1Cl 87.9%
CCOC(=O)c1sc(-c2cccc([N+](=O)[O-])c2)cc1N 75.2%
CCc1ccc(-c2nn(-c3ccccc3)cc2CSC(=N)N)cc1 103%
CC1CC2=C(CC1/C=N/NC(N)=S)C(C)(C)CCC2 (stereo unspecified) 89.8%
COc1ccc(COC(=O)c2n[nH]c3ccccc23)cc1F 97.2%
Cc1ccc(-c2nn(-c3ccccc3)cc2/C=C/C(=O)Nc2cccc(S(N)(=O)=O)c2)cc1 88.3%
CCCCCCCC(=O)NC(Nc1ccccc1OC)C(Cl)(Cl)Cl (stereo unspecified) 87.9%
Cc1nn(Cc2ccc(Cl)cc2)c(Cl)c1/C=N/NC(=O)CNc1ccccc1F 96.1%
CCC(C)c1ccc(O)c(/C=N/O)c1 (stereo unspecified) 71.8%
NC(N)=N/N=C/c1ccc(OCc2ccc(Cl)cc2Cl)cc1 108%

inhibition, inactive:
CCS(=O)(=O)c1cc([N+](=O)[O-])c(Sc2ccccc2N)s1 -0.04%
c1ccc(CSc2nnc(-c3ccco3)c(-c3ccco3)n2)cc1 -37.2%
CCOC(=O)c1c(NC(=S)Nc2ccccc2C)sc2c1CCC2 34.1%
CCOC(=O)c1c(NC(=O)CSc2nnc(Cc3csc(N)n3)n2C)sc(C)c1C 4.17%
CN(c1ccccn1)c1ncnc2[nH]ncc12 16.3%
FC(F)(F)c1nnc2ccc(N3CCN(c4ccccc4)CC3)nn12 49.9%
O=C(CSc1nnc2n1CCCN2)c1ccccc1 -11.1%
O=C(Nc1ccccc1)C1CC(=O)n2c(nc3ccccc32)N1 (stereo unspecified) 3.28%
CNC(=O)c1cccc2nc3ccccc3nc12 -2.58%
CCN(CC)c1ccc(/C=N/NC(=O)c2cnccn2)c(O)c1 47.2%
CCN(CC)C(=O)CSC(Nc1cccc(F)c1)=C(C#N)C#N -25.7%
COc1ccc(OCC(O)CNCCNc2nccc(C(F)(F)F)n2)cc1 (stereo unspecified) 3.94%
COc1ccc(Cl)cc1C(=O)NNC(=O)c1nc2nc(C)cc(C)n2n1 11.4%
COc1cccc(Nc2nnc(SCC(=O)N3CC(=O)Nc4ccccc43)s2)c1 -4.27%
NC(=O)c1c(NC(=O)CSc2nc(N)cc(=O)[nH]2)sc2c1CCCC2 15.3%
Cc1ccc(CC(=O)Nc2ccc(OC(F)F)c(Cl)c2)cc1C 62%
Brc1ccc2c(c1)[C@H]1OCC[C@H]1[C@@H](c1cccs1)N2 39.4%
CCOC(=O)C(=O)C1C(=O)Nc2ccccc21 (stereo unspecified) 17.5%
Cn1c(=O)c2c(nc(OCc3cccnc3)n2Cc2ccccc2)n(C)c1=O 7.91%
CNC(=O)c1csc(Cc2c(Cl)sc3ccc(Cl)cc23)n1 30.4%
COc1ccc(-c2noc(-c3ccc(C)cc3)n2)cc1 20.8%
O=C(CCCCCN1C(=O)c2cccc3cccc(c23)C1=O)NCc1ccco1 7.37%
S=c1[nH]nc(-c2cc(-c3ccsc3)n[nH]2)n1-c1ccccc1 0.59%
CC1CCN(c2c(NCc3ccc(C(=O)NCc4ccccc4)cc3)c(=O)c2=O)CC1 1.88%
CC(C)C(=O)Nc1ccc2oc(=O)ccc2c1 8.38%
CC(=O)NNC(=O)c1csc(Cc2c(Cl)sc3ccc(Cl)cc23)n1 32.1%
O=S(=O)(c1ccc(NC(=S)NN=C(C2CC2)C2CC2)cc1)N1CCOCC1 -4.48%
CCN(CC)S(=O)(=O)c1ccc2nc(CSc3nnnn3-c3ccc(O)cc3)[nH]c2c1 29.3%
Cc1ccccc1NC(=O)NCc1ccco1 -12.4%
CCCc1nc(-c2ccccc2O)n(-c2ccccc2)n1 40.5%
CCOC(=O)c1sc(NC(=O)COc2ncnc3ccccc23)c(C(=O)OCC)c1C 43%
C/C(CC(=O)NC(C)c1ccccc1)=N\NC(N)=S (stereo unspecified) 0.93%
O=C(O)C1CCN(C(=O)c2cc(F)cc3c2OCOC3)CC1 12.2%
O=C(Nc1ccccc1C(=O)N1CCOCC1)c1ccc(CSc2ccccc2)cc1 -8.2%
O=S(=O)(NCc1ccco1)c1cnc(Cl)c(Cl)c1 -45.5%
Brc1ccc2ncnc(NCc3cccnc3)c2c1 50.9%
CCOC(=O)c1ccc(S(=O)(=O)N(CCO)Cc2cc3cc(OC)c(OC)cc3[nH]c2=O)cc1 23.6%
Cc1cccc(C)c1OCC(O)CN1CCCCC1 (stereo unspecified) 10.2%
CCOC(=O)C1C(c2ccc(OC)c(OC)c2)c2c([nH][nH]c2=O)CC1(C)O (stereo unspecified) 3.71%
Cc1nc(SCC(=O)c2ccccc2)c([N+](=O)[O-])[nH]1 7.53%
CCOC(=O)c1c(-c2cccc(N)c2)cn2ccccc12 20%
Cc1csc(/N=C/N(C)C)c1C#N 11.2%
CC(C)c1cc(CN2CCOCC2)cc(C(C)C)c1O -5.16%
O=C(Cc1ccccc1)NNC1CC(=O)N(c2ccc(Br)cc2)C1=O (stereo unspecified) 17%
CNc1ccc([N+](=O)[O-])cc1C(=O)O -14.2%
Cc1ccc(NC(=O)Nc2ccccc2)c(Br)c1 38.2%
O=C(Nc1ccccc1)OCc1cc(-c2ccc(Cl)cc2)on1 -15.4%
C/C=C\C=C\C(=O)N1CC2(CC(c3cccc(NC(=O)/C(C)=C\C)c3)=NO2)C[C@H]1C(N)=O (stereo partly specified) -9.78%
COc1ccc(CN2C(=O)C(C)S/C2=N/N=C/c2ccco2)cc1 (stereo unspecified) 5.76%
